GDH-TPI counter – GDH-TPI coupled enzyme inhibition counter-screen | GDH-TPI coupled enzyme counterscreen, NADH absorbance | inhibition, % at 4.8 µM | actives 1.2% (n = 360,000)
BH1578 lux ind – inducers of Vibrio cholerae quorum light production without autoinducers | V. cholerae BH1578 lux reporter, luminescence, 6 h | activation, % at 18.7 µM | actives 0.16% (n = 350,000); in the data active = activation mostly above about 9.7%, no sharp cut-off
CCHFV vOTU inh – blocks the CCHF virus ovarian tumor domain protease; CCHFV vOTU protease, Pep-AMC fluorescence; inhibition, % at 11.5 µM; actives 0.55% (n = 370,000); AID 651958
Mtb FBA inh – inhibits M. tuberculosis FBA enzyme; actives 2.3% (n = 360,000); inhibition, % at 1 µM; AID 588726; P9WQA3; purified M. tuberculosis FBA, fluorescence read-out; in the data active = inhibition above about 27%
Target sequence (P9WQA3 whole entry, looked up): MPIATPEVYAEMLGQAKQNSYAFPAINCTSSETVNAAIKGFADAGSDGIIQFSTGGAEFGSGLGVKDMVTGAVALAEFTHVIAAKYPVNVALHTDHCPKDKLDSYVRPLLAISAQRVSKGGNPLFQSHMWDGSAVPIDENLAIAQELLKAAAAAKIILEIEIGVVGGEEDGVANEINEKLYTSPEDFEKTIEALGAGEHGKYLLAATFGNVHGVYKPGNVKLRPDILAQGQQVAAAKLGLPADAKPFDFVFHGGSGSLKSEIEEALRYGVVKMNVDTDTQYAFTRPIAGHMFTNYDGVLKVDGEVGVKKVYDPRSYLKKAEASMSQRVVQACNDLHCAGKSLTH
A number is an active result; 0 = inactive; - = not tested or not shown; + = active, no number. Compounds with a hit are over-represented: about 3.9% of the library has one in this group of screens. Rule as the data show it, unless noted: active = inhibition above about 30%; inactive = the rest.

SMILES	GDH-TPI counter	BH1578 lux ind	CCHFV vOTU inh	Mtb FBA inh
CNC(=O)COC(=O)c1ccc(-c2nc3ccccc3s2)s1	57	0	0	0
Cc1ccc(NC(=S)C2=C(O)c3ccccc3N(C)S2(=O)=O)cc1	38.4	0	0	0
CCCc1cc(C(F)(F)F)c(C#N)c(=O)[nH]1	0	0	0	156
Cc1ccccc1OCC(=O)N/N=C/c1sc(=O)n(Cc2cccc(C(=O)O)c2)c1Cl	0	0	0	0
COc1ccc2c(=O)c(C(=O)O)c(-c3ccc4c(c3)OCO4)n(C)c2c1	0	0	0	0
COc1ccc(C(C)=O)cc1COC(=O)c1cnc(C)cn1	0	0	0	0
COc1ccc(C2C(C#N)=C(C)NC3=C2C(=O)CC(C)(C)C3)cc1 (centres undefined)	0	-	0	0
CCN(C1CCS(=O)(=O)C1)S(=O)(=O)c1cccc([N+](=O)[O-])c1 (centres undefined)	0	0	0	0
O=C(N/N=C/c1ccc(O)cc1)c1ccc(COc2cc(Cl)ccc2Cl)o1	35	0	0	0
CC1S/C(=N/N=C/c2ccco2)NC1=O (centres undefined)	39	0	0	0
O=C(O)c1ccc2c(c1)c1c3n2CCNC3CCC1 (centres undefined)	0	0	0	0
COc1ccc(CC(N)c2csc(Nc3ccc(C(C)=O)cc3)n2)cc1 (centres undefined)	38.4	0	0	0
C/C(=N\OC(=O)c1ccc(Br)cc1)c1ccccn1	31	0	0	0
Cc1ccc2[nH]c3c(=O)n(N)c(=O)[nH]c3c2c1	0	0	0	119
Cc1ccc2c(c1)C(O)(CC(=O)/C=C/C=C/c1ccccc1)C(=O)N2 (centres undefined)	38.4	0	0	0
CCOc1ccc2c(=O)c(Oc3ccccc3OCC)coc2c1	0	0	0	0
COC1=C(Nc2ccccc2)C(=O)c2ccccc2C1=O	0	0	0	0
COCCn1c(-c2ccc(OC)cc2)c(-c2ccc(OC)cc2)oc1=O	0	0	0	131
COc1ccc(CC(N)c2csc(NC(=O)NCc3ccccc3)n2)cc1 (centres undefined)	0	0	0	0
Cc1ccc(-c2cc(C(=O)NCc3ccco3)c3ccccc3n2)o1	0	0	0	0
COc1cc2oc(=O)c(Br)c(C)c2c(OC)c1OC	0	0	0	0
CC1S/C(=N/N=C/c2cccs2)NC1=O (centres undefined)	42	0	0	0
CC(=O)N1CCc2ccc(S(=O)(=O)Nc3ccccc3Cl)cc21	0	0	0	0
CSc1nc2nc(Cl)c(Cl)nc2[nH]1	37.2	0	0	+
CSc1ccc(-c2cc(=O)c3ccccc3o2)cc1	45	0	0	+
SMILES	GDH-TPI counter	BH1578 lux ind	CCHFV vOTU inh	Mtb FBA inh
N#C/C(=C\c1c(N2CCOCC2)nc2ccccn2c1=O)C(=O)NC1CCS(=O)(=O)C1 (centres undefined)	0	0	0	+
O=C(O)c1cc(N/N=C/C=C/c2ccccc2[N+](=O)[O-])ccc1Cl	38.2	0	0	0
O=C(COc1ccc(F)cc1)Nc1cc(Cl)ccc1-n1cncn1	0	0	0	0
Cc1ccc(NC(=O)CN2C(=O)N/C(=C\c3ccco3)C2=O)cc1	34.1	0	0	0
COc1ccccc1C1CC(=O)Oc2cc(C)cc(C)c21 (centres undefined)	0	0	0	0
COc1cccc(C(=O)NCc2cccnc2)c1	0	0	0	0
Cc1ccc(-c2cc(-c3ccccc3Cl)c(C#N)c(N)n2)o1	0	0	0	0
Cc1ccn2cc(CCNC(=O)Cc3cccs3)nc2c1	0	0	0	0
O=C(CCN1C(=O)COc2ccccc21)N1CCN(c2ccccc2)CC1	0	0	0	0
CN(C)/C=C1\N=C(c2ccccc2)OC1=O	35	0	0	0
O=C(CNC(=O)c1ccccc1)NCc1ccc(Cl)cc1	0	0	0	0
CCCn1c(C)nc2c(c1=O)c1nc3ccccc3nc1n2CCC1=CCCCC1	0	0	0	91
COCCCn1c(C(=O)N2CCOCC2)cc2c(=O)n3ccccc3nc21	0	0	0	+
Cc1cccc(CN2CCN(CC(=O)NCc3ccc(F)cc3)C2=O)c1	0	0	0	0
CC(=O)c1ccc(-c2ccccc2C2=CC(=O)CC(C)(C)C2=O)cc1	-	-	0	-
CCOC(=O)C1(Cc2ccccc2C(F)(F)F)CCN(Cc2ccon2)CC1	0	0	0	0
Cc1ccc(S(=O)(=O)NC(C(=O)Oc2ccc3ccc(=O)oc3c2)c2ccccc2)cc1 (centres undefined)	0	0	0	+
Cn1nnnc1SCC(=O)NCc1cccs1	0	0	0	0
O=S1(=O)CC2c3ccc(F)cc3CN2CN1Cc1ccc(F)cc1 (centres undefined)	-	-	0	-
Cc1c(C)c2c(OCC(=O)O)cc3c(c2oc1=O)CCC(C)(C)O3	0	0	0	+
Cc1ccc(C(=O)N/C(=C\c2ccc3c(c2)OCO3)C(=O)N2CCOCC2)cc1	0	0	0	0
Cn1cnnc1SCC(=O)Nc1nc(-c2ccc(F)cc2)cs1	0	0	0	0
Nc1nonc1-n1nnc(C(=O)N/N=C/c2ccc(O)cc2)c1COc1ccc(F)cc1	32	0	0	0
Cc1ccc(NC(=O)Cc2cc(C(=O)O)c3ccccc3n2)c(C)c1	0	0	0	0
O=C1CC(c2ccccc2)CC2=C1C1(CCCC1)N=C(Nc1nc3ccccc3o1)N2 (centres undefined)	0	0	0	0
SMILES	GDH-TPI counter	BH1578 lux ind	CCHFV vOTU inh	Mtb FBA inh
O=Nc1c(O)n(Cc2ccc(Cl)cc2)c2ccccc12	0	225.8	0	0
CCC(C)(C)n1nnnc1C(c1cc2ccc(OC)cc2[nH]c1=O)N1CCCCC1 (centres undefined)	0	0	0	0
N/C(=N\N=C\c1ccc(O)c(O)c1)c1nonc1N	41	0	0	0
C(=N\N1CCOCC1)/c1nc(-c2ccccc2)n2ccccc12	34.1	0	0	0
CN(C)CCCNC(=O)/C(=C\C=C\c1ccccc1)NC(=O)c1ccc([N+](=O)[O-])cc1	34	0	0	0
COc1ccc(/C=C/c2nc3ccccc3n2C)cc1	64.6	0	0	0
CCOC(=O)C1CCCN(C(=O)c2ccc(OC)cc2)CC1 (centres undefined)	0	0	0	0
CCc1cccc(NC(=O)CCCn2c(=O)[nH]c3ccsc3c2=O)c1	0	0	0	0
O=C(NCCC1=CCCCC1)c1coc(=O)c(Br)c1	39.0	0	0	0
OCc1ccc(-c2cccc3nccn23)cc1	0	0	0	+
COc1ccccc1NC(=O)CC(c1ccc(F)cc1)c1ccco1 (centres undefined)	0	0	0	0
CC(C)CCNC(=O)c1cc2c(=O)[nH]c3ccccc3c2s1	0	0	0	0
CCOC(=O)/C(=C/C=C/c1ccccc1)NC(=O)c1ccccc1	0	0	0	0
COc1cccc(CN(C)C(=S)Nc2cccc(C)c2)c1	0	0	0	0
Cc1ccc(/C=C2\C(=N)N3N=C(CC(=O)N4CCOCC4)SC3=NC2=O)o1	45.2	0	0	0
COc1ccc(N(C(=O)COc2ccc(F)cc2)S(=O)(=O)c2ccc(C)cc2)cc1	0	0	0	0
